Laboratory results: PubChem BioAssay (Tox21)
“And” between values parts separate entries of the source, which are not always exact repeats. Equal entries are not always repeated. Records with an inconclusive call do not appear. A structure can be active in one record and inactive in another. The source made the active and inactive calls. Unless noted, the call rests on the fitted dose curve; in most records, active means well fitted curve in the direction sought with a large enough effect in the repeat runs; inconclusive means weak or mixed curves; inactive means no such curve, though single readings can be large; an effect the other way counts as inactive or inconclusive.

Assays:
[1] = qHTS assay to identify small molecule agonists of the peroxisome proliferator-activated receptor delta (PPARd) signaling pathway - cell viability counter screen (AID 743211); further: nearly all actives have a fitted effect of over 55% in size; further: potency means the concentration at half of the fitted maximal effect
Procedure, shortened: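 Following 5 h plating at 37 C and 5% CO2, PPARd UAS-bla HEK293H cells took up test compounds for 17 h. Viability was quantified by luminescence 30 min after CellTiter-Glo addition at room temperature.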

[2] = qHTS assay to identify small molecule antagonists of the peroxisome proliferator-activated receptor delta (PPARd) signaling pathway - cell viability counter screen (AID 743213); further: nearly all actives have a fitted effect of over 50% in size; further: potency means the concentration at half of the fitted maximal effect
Procedure, shortened: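 Agonist-stimulated (L165041, 300 nM final) HEK293H PPARd UAS-bla cells are exposed to compounds for 17 h at 37 C, and ATP-based luminescence (CellTiter-Glo) from the same wells reports cytotoxicity.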

[3] = qHTS assay to identify small molecule agonists of the farnesoid-X-receptor (FXR) signaling pathway - cell viability counter screen (AID 743218); further: nearly all actives have a fitted effect of over 45% in size
Procedure, shortened: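 Luminescence from CellTiter-Glo, read after 30 min at RT, reports viability of GeneBLAzer FXR-UAS-bla HEK 293T cells treated 16 h with compounds in the wells used for the beta-lactamase reporter.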

[4] = qHTS assay to identify small molecule antagonists of the farnesoid-X-receptor (FXR) signaling pathway - cell viability counter screen (AID 743221; active means well fitted cell-killing curve with a large enough effect in the repeat runs, not every such curve was filed as active; further: nearly all actives have a fitted effect of over 50% in size)
Procedure, shortened: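 Compound effects on cell number were measured as CellTiter-Glo luminescence in HEK 293T cells expressing FXR-UAS-bla, after 16 h at 37 C with 50 uM CDCA (final).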

[5] = biological target: Vitamin D3 receptor (Homo sapiens) (UniProt P11473); experiment: qHTS assay to identify small molecule agonists of the vitamin D receptor (VDR) signaling pathway (AID 743222; calls by dose curve; further: potency means the concentration at half of the fitted maximal effect)
Procedure, shortened: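 Beta-lactamase reporter readout (LiveBLAzer B/G FRET, 2 h RT) in VDR-bla cells after 16 h compound treatment at 37C, 5% CO2; cells pre-incubated 4 h before pin transfer of DMSO solutions.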

[6] = biological target: Vitamin D3 receptor (Homo sapiens) (UniProt P11473); experiment: qHTS assay to identify small molecule antagonists of the vitamin D receptor (VDR) signaling pathway (AID 743223; active means well fitted inhibition curve with a large enough effect in the signal ratio in the repeat runs, not every such curve was filed as active; the % refers to the signal ratio; further: potency means the concentration at half of the fitted maximal effect)
Procedure, shortened: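 Beta-lactamase activity in VDR-bla cells is measured by FRET substrate fluorescence (2 h, room temperature) after cells spend 16 h at 37C with test compound and 3 nM final 1alpha,25-dihydroxyvitamin D3.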

[7] = biological target: Peroxisome proliferator-activated receptor delta (Homo sapiens) (UniProt Q03181); experiment: qHTS assay to identify small molecule agonists of the peroxisome proliferator-activated receptor delta (PPARd) signaling pathway (AID 743212; calls by dose curve)
Procedure, shortened: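 Steps: seed PPARd-bla HEK293H cells; incubate 5 h, 37 C, 5% CO2; add compounds in DMSO; incubate, 37 C; add LiveBLAzer B/G FRET substrate; hold 2 h at room temperature; measure fluorescence.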

[8] = biological target: Peroxisome proliferator-activated receptor delta (Homo sapiens) (UniProt Q03181); experiment: qHTS assay to identify small molecule antagonists of the peroxisome proliferator-activated receptor delta (PPARd) signaling pathway (AID 743215; active means well fitted inhibition curve with a large enough effect in the signal ratio in the repeat runs, not every such curve was filed as active; the % refers to the signal ratio; further: series mostly up to about 62 µM)
Procedure, shortened: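 HEK293H GeneBLAzer PPARd UAS-bla reporter cells; cpd + L165041 300 nM final, 17 h 37 C; LiveBLAzer B/G FRET substrate 2 h RT; fluorescence intensity read-out. Antagonist mode.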

[9] = biological target: Bile acid receptor (Homo sapiens) (UniProt Q96RI1); experiment: qHTS assay to identify small molecule antagonists of the farnesoid-X-receptor (FXR) signaling pathway (AID 743217; active means well fitted inhibition curve with a large enough effect in the signal ratio in the repeat runs, not every such curve was filed as active; the % refers to the signal ratio)
Procedure, shortened: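 Read-out: beta-lactamase FRET fluorescence (LiveBLAzer B/G substrate, 2 h, room temperature) in GeneBLAzer FXR-UAS-bla HEK 293T cells. Compounds were co-dosed with 50 uM chenodeoxycholic acid (final) and incubated 16 h at 37 °C.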

[10] = biological target: Bile acid receptor (Homo sapiens) (UniProt Q96RI1); experiment: qHTS assay to identify small molecule agonists of the farnesoid-X-receptor (FXR) signaling pathway (AID 743220; active means well fitted activation curve with a large enough effect in the signal ratio in the repeat runs, not every such curve was filed as active; the % refers to the signal ratio)
Procedure, shortened: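 FXR-UAS-bla HEK 293T cells carrying a UAS-driven beta-lactamase reporter were plated for 5 h at 37C/5% CO2, then exposed to DMSO-dissolved Tox21 10K compounds for 16 h at 37C. A LiveBLAzer B/G FRET substrate was loaded for 2 h at room temperature before fluorescence reading.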

Measured: Potency

Sequence of Peroxisome proliferator-activated receptor delta (Homo sapiens) (Q03181 whole entry, looked up): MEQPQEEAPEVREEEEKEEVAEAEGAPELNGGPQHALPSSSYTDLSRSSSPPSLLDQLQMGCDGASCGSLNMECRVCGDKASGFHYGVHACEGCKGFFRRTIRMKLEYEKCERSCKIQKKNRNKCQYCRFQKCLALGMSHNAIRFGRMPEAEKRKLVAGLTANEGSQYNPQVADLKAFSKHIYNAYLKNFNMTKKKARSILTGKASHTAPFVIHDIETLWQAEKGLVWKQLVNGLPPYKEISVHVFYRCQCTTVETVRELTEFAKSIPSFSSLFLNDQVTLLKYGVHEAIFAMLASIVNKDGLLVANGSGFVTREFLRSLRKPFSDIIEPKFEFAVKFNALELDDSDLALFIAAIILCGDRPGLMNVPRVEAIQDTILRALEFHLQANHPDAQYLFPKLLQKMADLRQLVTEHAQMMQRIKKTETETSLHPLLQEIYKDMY
Sequence of Vitamin D3 receptor (Homo sapiens) (P11473 whole entry, looked up): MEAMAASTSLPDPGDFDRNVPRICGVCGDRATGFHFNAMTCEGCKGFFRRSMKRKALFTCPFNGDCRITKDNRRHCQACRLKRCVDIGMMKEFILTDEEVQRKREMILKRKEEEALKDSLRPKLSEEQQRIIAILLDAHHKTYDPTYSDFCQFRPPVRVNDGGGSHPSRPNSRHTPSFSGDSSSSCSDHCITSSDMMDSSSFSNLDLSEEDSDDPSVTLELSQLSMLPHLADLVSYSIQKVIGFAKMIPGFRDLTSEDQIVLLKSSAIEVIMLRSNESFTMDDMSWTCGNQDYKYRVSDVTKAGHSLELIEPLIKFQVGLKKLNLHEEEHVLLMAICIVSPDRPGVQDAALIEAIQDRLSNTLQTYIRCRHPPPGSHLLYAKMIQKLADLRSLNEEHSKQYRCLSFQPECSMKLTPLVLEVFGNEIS
Sequence of Bile acid receptor (Homo sapiens) (Q96RI1 whole entry, looked up): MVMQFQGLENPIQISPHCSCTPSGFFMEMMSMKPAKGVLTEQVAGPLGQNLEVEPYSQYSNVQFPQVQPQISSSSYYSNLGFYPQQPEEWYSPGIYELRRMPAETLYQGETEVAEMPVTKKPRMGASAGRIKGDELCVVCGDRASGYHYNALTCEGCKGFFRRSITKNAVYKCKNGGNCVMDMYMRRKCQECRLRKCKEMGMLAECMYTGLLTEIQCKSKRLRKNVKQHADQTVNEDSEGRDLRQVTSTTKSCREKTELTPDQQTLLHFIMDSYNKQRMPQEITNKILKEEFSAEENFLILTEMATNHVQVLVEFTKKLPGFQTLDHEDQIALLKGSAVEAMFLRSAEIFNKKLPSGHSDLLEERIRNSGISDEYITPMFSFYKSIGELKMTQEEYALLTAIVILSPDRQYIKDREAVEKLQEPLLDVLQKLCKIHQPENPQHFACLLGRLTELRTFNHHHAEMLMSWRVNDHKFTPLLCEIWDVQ

CS(=O)(=O)Nc1ccc([N+](=O)[O-])cc1Oc1ccccc1
inactive: [1] | [2] | [3] | [4] | [5] | [6]

COC(=O)Nc1nc2ccc(Sc3ccccc3)cc2[nH]1
inactive: [7] | [2] | [3] | [4] | [5]

CC1COc2ccccc2N1C(=O)C(Cl)Cl (stereo not drawn)
inactive: [1] | [2] | [8] | [3] | [4] | [5]

C/C=C(C)/C=C/C=C(C)C
inactive: [1] | [2] | [4] | [5] | [6]

OC[C@@H](O)[C@@H](O)[C@H](O)[C@@H](O)CO
inactive: [1] | [2] | [3] | [4] | [5]

Cc1cc(O)c2c(c1)C(=O)c1cc(O)cc(O)c1C2=O
inactive: [2] | [4]

COC(=O)c1ccc(C(=O)OC)cc1
inactive: [1] | [2] | [3] | [4] | [5] | [6]

CC1(C)O[C@@H]2C[C@H]3[C@@H]4C[C@H](F)C5=CC(=O)CC[C@]5(C)[C@H]4[C@@H](O)C[C@]3(C)[C@]2(C(=O)CO)O1
inactive: [1] | [2] | [8] | [3] | [4] | [5] | [6]

Oc1ccc2ccccc2c1
inactive: [1] | [3] | [4] | [5] | [6]
inactive and 3.89 µM (active): [2]

C[C@@H](O)[C@H]1C(=O)N2C(C(=O)O)=C(S[C@@H]3CN[C@H](C(=O)N(C)C)C3)[C@H](C)[C@H]12
inactive: [1] | [2] | [3] | [4] | [5] | [6]

CC(C)n1c(/C=C/[C@@H](O)C[C@@H](O)CC(=O)O)c(-c2ccc(F)cc2)c2ccccc21
inactive: [1] | [3] | [4]

Oc1ccc2ccccc2c1N=Nc1ccccc1
inactive: [1] | [2] | [9] | [3] | [10] | [4]

NC(=O)NNc1ccccc1
inactive: [1] | [2] | [3] | [4] | [5] | [6]

CC1Cc2ccccc2N1NC(=O)c1ccc(Cl)c(S(N)(=O)=O)c1 (stereo not drawn)
inactive: [1] | [2] | [3] | [4]

CCCCCCC(C)(C)S
inactive: [1] | [2] | [9] | [3] | [10] | [4]

CC1=C(/C=C/C(C)=C/C=C/C(C)=C/CO)C(C)(C)CCC1
inactive: [2] | [8] | [3] | [4] | [6]

OC[C@@H](O)[C@H](O)[C@H](O)[C@@H](O)CO
inactive: [1] | [2] | [3] | [4] | [5] | [6]

CC1(C)CC(N=C=O)CC(C)(CN=C=O)C1 (stereo not drawn)
inactive: [1] | [2] | [9] | [3] | [10] | [4] | [5] | [6]

C=C(C)C(=O)OCCCCCC
inactive: [1] | [7] | [2] | [3] | [4] | [5] | [6]

OCC#CCO
inactive: [1] | [2] | [9] | [3] | [10] | [4] | [5] | [6]

Oc1c(Cl)cc(Cl)c(Cl)c1Cl
inactive: [1] | [2] | [8] | [10] | [4] | [5]

S=c1nc[nH]c2nc[nH]c12
active: [1] 23.9 µM
inactive: [7] | [8] | [3] | [6]

CC(=O)Nc1ccc(C(=O)O)cc1
inactive: [1] | [2] | [3] | [4]

C=C1CC[C@H](O)CC1=C/C=C1\CCC[C@]2(C)[C@@H]([C@H](C)/C=C/[C@H](C)C(C)C)CC[C@@H]12
inactive: [2] | [8] | [10] | [4]
active: [1] 54.5 µM and 6.16 µM | [5] 3.86 µM

Cc1cc(NS(=O)(=O)c2ccc(N)cc2)no1
inactive: [1] | [2] | [9] | [3] | [10] | [4] | [5] | [6]

CC1=C(CC(=O)O)c2cc(F)ccc2/C1=C\c1ccc(S(C)=O)cc1 (stereo not drawn)
inactive: [1] | [2] | [8] | [3] | [4]

CC#C[C@]1(O)CC[C@H]2[C@@H]3CCC4=CC(=O)CCC4=C3[C@@H](c3ccc(N(C)C)cc3)C[C@@]21C
inactive: [2] | [4]

NCCc1ccc(O)c(O)c1
inactive: [1] | [2] | [9] | [3] | [10] | [4] | [5] | [6]

O=C(O)c1cc(-c2ccccc2)nc2ccccc12
inactive: [1] | [7] | [8] | [9] | [3] | [10] | [4] | [5] | [6]

Cc1cc(Cc2ccc(N)c(C)c2)ccc1N
inactive: [1] | [2] | [9] | [3] | [10] | [4]

CN(C)c1ccc(C(=N)c2ccc(N(C)C)cc2)cc1
active: [6] 5.93 µM
inactive: [7] | [2] | [3] | [4] | [5]

CN(CCOc1ccc(CC2SC(=O)NC2=O)cc1)c1ccccn1 (stereo not drawn)
inactive: [1] | [2] | [9] | [3] | [10] | [4]

CN(C)c1cccc(O)c1
inactive: [1] | [7] | [8] | [3] | [4] | [5] | [6]

CC(C)NCC(O)COc1cccc2ccccc12 (stereo not drawn)
inactive: [1] | [9] | [3] | [10] | [4] | [5] | [6]
active: [2] 49.5 µM and 21.9 µM

Nc1c(S(=O)(=O)O)cc(Br)c2c1C(=O)c1ccccc1C2=O
inactive: [1] | [2] | [3] | [4] | [5] | [6]

CC(=O)CCc1ccccc1
inactive: [1] | [2] | [3] | [4] | [5] | [6]

CCCCCCCCCC(=O)O
inactive: [1] | [2] | [8] | [3] | [4] | [5] | [6]
